The panel holds about 83,000 compounds, 20% with a hit somewhere; the sample as a whole holds those more often.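 Treatment: one concentration, 48 hours, 96-well format. Scoring: percent growth, with anything below 10 considered active.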 Activity calls are given as the source filed them.
Assays:
Assay in all cases: NCI-60 one-dose screen, 48 h (100 = growth as untreated, 0 = no growth, -100 = all killed)
Details in all cases: 10 µM
[1] = tested on: T-47D breast
[2] = tested on: BT-549 breast
[3] = tested on: MDA-MB-435 melanoma
[4] = tested on: SW-620 colon
[5] = tested on: MCF7 breast
[6] = tested on: HCT-116 colon
[7] = tested on: HCC-2998 colon
[8] = tested on: KM12 colon

Measured: growth

O=C(NC1CCCC1)c1ccc(N2CCC(NCc3cccc(C(F)(F)F)c3)CC2)cc1
inactive: [1] 83.2% | [2] 89.3% | [3] 105% | [4] 97% | [5] 95.8% | [6] 86.5% | [7] 41.2% | [8] 84.5%

CC(=O)O[C@H]1CC[C@@]2(C)[C@@H](CC[C@@H]3[C@@H]2CC[C@]2(C)C=C(C=O)C[C@@H]32)C1
inactive: [1] 33.6% | [2] 68.5% | [3] 57.8% | [4] 30.1% | [7] 92.5% | [8] 107%
active: [5] 7.05% | [6] -19.3%

COc1cc([C@@H]2c3cc4c(cc3[C@H](SC(=N)N)[C@H]3COC(=O)[C@H]23)OCO4)cc(OC)c1OC
active: [3] -31.1% | [6] 0.571% | [7] -1.43% | [8] -0.331%
inactive: [1] 58.6% | [2] 21.7% | [4] 22.5% | [5] 14.4%

CCCCCCCCCCCCCC[n+]1ccccc1
inactive: [1] 12.7%
active: [2] -42.4% | [3] -87.6% | [4] 2.31% | [5] 2.73% | [6] -44.3% | [7] -72.1% | [8] -86.1%

COc1ccc(-c2nnc(SCC(=O)c3ccccc3)o2)cc1
inactive: [1] 86.3% | [2] 74.9% | [3] 101% | [4] 102% | [5] 104% | [6] 78.9% | [7] 86.1% | [8] 98.3%

COc1ccc(C2C=C(c3ccc(Cl)c(Cl)c3)N=C3SC(C)=CN32)cc1OC (stereo unspecified)
inactive: [1] 64% | [2] 89.1% | [3] 69.4% | [4] 85.7% | [5] 72.8% | [6] 48.8% | [7] 77.8% | [8] 57%

Nc1nc2c(nnn2C2CC(O)C(CO)O2)c(=O)[nH]1 (stereo unspecified)
inactive: [1] 49.8% | [2] 61.5% | [3] 41.1% | [4] 33.1% | [5] 37.4% | [6] 49.5% | [7] 51.3% | [8] 44.7%

C/C(=N\NC(=S)N1CCCC1)c1ccccn1
inactive: [1] 18.3% | [2] 28.1% | [3] 19.2% | [4] 22.6% | [5] 14.2% | [6] 22.3% | [7] 14.7% | [8] 17.4%

O=c1c2cccc3c(Nc4ccc(Br)cn4)ccc(c32)c2nc3ccccc3n12
active: [5] 4.15%
inactive: [1] 18.9% | [2] 84.4% | [3] 97% | [4] 94.8% | [6] 88.2% | [7] 74.8% | [8] 77.2%

COc1cc(-c2cc(-c3cc(OC)c(OC)c(OC)c3)nc3nc(N)[nH]c(=O)c23)ccc1Oc1ccnc2cc(Cl)ccc12
active: [3] -57.6%
inactive: [1] 30.3% | [2] 34.9% | [4] 19.6% | [5] 17.4% | [6] 16.1% | [7] 56.9% | [8] 13.5%

CCCCCCCOc1cccc(/C=C2/C(=O)N=C3SCCCN32)c1
active: [1] 0.89%
inactive: [2] 51.3% | [3] 56.4% | [4] 76.6% | [5] 29.4% | [6] 39.9% | [7] 95.8% | [8] 75.2%

COc1cc(-c2cc(/C=C/C(C)=O)[nH]n2)cc(OC)c1OC
inactive: [1] 32.2% | [2] 71.7% | [3] 61.8% | [4] 74.3% | [5] 41% | [6] 39% | [7] 103% | [8] 72%

Oc1[nH]c2ccccc2c1/C=c1/cc2c(c(-c3ccc(C(F)(F)F)cc3)n1)=Nc1ccccc1-2
active: [3] 4.17%
inactive: [1] 37.5% | [2] 82.7% | [4] 41.8% | [5] 11.3% | [6] 30% | [7] 54.7% | [8] 36.2%

Cc1ccc(-n2c(-c3cc4c([nH]c5ccccc54)c(-c4cccc(O)c4)n3)n[nH]c2=S)cc1
active: [2] -35.7% | [3] 1.24% | [5] 2.88% | [6] 3.29% | [7] -52.5% | [8] 5%
inactive: [1] 20.4% | [4] 10.5%

CCOC(=O)C(CCC1=NC(C)(C)CC(C)O1)C(=O)OCC (stereo unspecified)
inactive: [1] 102% | [2] 88.9% | [3] 104% | [4] 56.7% | [5] 72.8% | [6] 46% | [7] 98.8% | [8] 94.4%

O=C(NNc1nc(N2CCCC2)nc(N2CCCC2)n1)c1ccccc1
inactive: [1] 97.6% | [2] 112% | [3] 117% | [4] 104% | [5] 96.2% | [6] 109% | [7] 106% | [8] 104%

CCCCCCCCCCCCCC[n+]1ccc(C)cc1
active: [2] -45% | [3] -64.8% | [4] -3.73% | [5] 0.934% | [6] 0.372% | [7] -69.7% | [8] -97.9%
inactive: [1] 12.4%

c1ccc(OCCC[P+](c2ccccc2)(c2ccccc2)c2ccccc2)cc1
active: [3] 0.653% | [5] 4.3% | [6] 6.18% | [8] 6.18%
inactive: [1] 13.3% | [2] 11% | [4] 18.9% | [7] 14.3%

CCCCNC(=O)Oc1ccc(/C(=C(\C)c2ccc(OC)cc2)c2ccc(OCCN3CCCCC3)cc2)cc1
inactive: [1] 32.4% | [2] 52% | [3] 59.8% | [4] 40.5% | [5] 24.2% | [6] 29.4% | [7] 72.8% | [8] 45.4%

O=S(=O)(NCCO)c1ccc(OCCOc2ccc(S(=O)(=O)NCCO)cc2)cc1
active: [7] 9.56%
inactive: [1] 84.5% | [2] 95.7% | [3] 104% | [4] 101% | [5] 96% | [6] 102% | [8] 104%

O=S(=O)(NC1c2ccccc2Oc2ccccc21)c1ccccc1
inactive: [1] 82.3% | [2] 91.6% | [3] 107% | [4] 97% | [5] 91.5% | [6] 84.9% | [7] 103% | [8] 104%

COc1ccc(-c2nc(-c3ccccc3)c(-c3ccccc3)[nH]2)cc1OC1CCCC1
inactive: [1] 35.1% | [2] 81.9% | [3] 78.9% | [4] 82.6% | [5] 78.7% | [6] 73.6% | [7] 69.7% | [8] 43.5%

CCc1ccc(-c2nnc(COc3ccc(-c4nc5ccccc5[nH]4)cc3OC)o2)cc1
inactive: [1] 87.9% | [2] 51.7% | [3] 56.7% | [4] 58.1% | [5] 33.5% | [6] 28.9% | [7] 81.6% | [8] 58%

O=C(Nc1ccc(Oc2ccc(Nc3nc4ccccc4s3)cc2)cc1)Nc1ccc(Cl)c(Cl)c1
inactive: [1] 13.9% | [2] 59.5% | [3] 25.4% | [4] 33.6% | [5] 29.3% | [6] 16.8% | [7] 29.4% | [8] 20.7%

COc1cccc(C(=O)N(c2ccc(F)c(F)c2)C(C(=O)NC(C)(C)C)c2cc3c(C)cc(C)cc3nc2Cl)c1 (stereo unspecified)
inactive: [1] 46.6% | [2] 90.7% | [3] 63.2% | [4] 78.6% | [5] 45.6% | [6] 34.8% | [7] 88.3% | [8] 60.2%

O=C(CCc1ccccc1)N1CCN(C(=O)CCc2ccccc2)CC1
inactive: [1] 108% | [2] 105% | [3] 106% | [4] 109% | [5] 95.7% | [6] 99.6% | [7] 109% | [8] 111%

O=C1c2cc(Cl)ccc2-c2c(O)cc(Cl)cc21
inactive: [1] 63.9% | [2] 100% | [3] 106% | [4] 82.7% | [5] 77% | [6] 22.2% | [7] 105% | [8] 61%

— PubChem BioAssay (NCI)
